Assay outcomes deposited in PubChem BioAssay by National Center for Advancing Translational Sciences (NCATS).
HCV inh: HCV inhibition | Huh7.5.1 HCVcc-Cre infection, luciferase reporter, 44 h | Potency, µM (highest dose often 41.8 µM), for the others: at the top dose activity change, negative = inhibition, actives largely listed as inhibitors | hit rate 3.4% among 340,000 | AID 651820; also: potency is read from the fitted curve at half-maximal effect
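Cells seeded at 1,000/well and cultured 4 h, then compounds added followed by HCVcc-Cre virus (~0.5 moi). After 44 h further culture, luciferase substrate was added, plates held 15 min at room temperature, and luminescence read for 15 sec.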
AmpC no deterg: inhibitors of E. coli AmpC beta-lactamase without detergent; AmpC nitrocefin hydrolysis, absorbance 480 nm, 0.0001% Triton; P00811; Potency, µM (titrated, usually from 57.1 µM), for inactives: at the highest dose activity change, negative = inhibition, actives largely listed as inhibitors; AID 485341; hit rate 0.52% among 330,000;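 also: potency is read from the fitted curve at half-maximal effect; plate controls were no compound for no effect and no enzyme for full effect; nearly all actives have a fitted effect of over 20% in size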
Target sequence (P00811 whole entry, looked up): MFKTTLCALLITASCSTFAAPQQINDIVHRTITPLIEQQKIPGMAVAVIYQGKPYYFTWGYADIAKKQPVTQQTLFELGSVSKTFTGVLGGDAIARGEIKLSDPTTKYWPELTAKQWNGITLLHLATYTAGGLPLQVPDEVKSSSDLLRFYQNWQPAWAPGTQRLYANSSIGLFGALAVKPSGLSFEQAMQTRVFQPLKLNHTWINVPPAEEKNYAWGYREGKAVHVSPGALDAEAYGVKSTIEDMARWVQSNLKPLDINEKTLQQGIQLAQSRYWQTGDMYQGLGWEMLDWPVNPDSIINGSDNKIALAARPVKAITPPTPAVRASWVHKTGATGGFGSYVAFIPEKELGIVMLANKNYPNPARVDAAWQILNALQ
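AmpC (5.3 nM in the dispensed reagent) in 20 mM phosphate pH 7.0 with 0.01% (detergent screen) or 0.0001% Triton X-100 was preincubated with compounds for 15 min at room temperature. Nitrocefin was then added from an 800 uM solution, and hydrolysis was followed at 480 nm.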
AmpC detergent: blocks E. coli AmpC beta-lactamase in detergent assay; P00811; AmpC hydrolysis of nitrocefin, absorbance 480 nm, 0.01% Triton; Potency, µM (titrated, usually from 114 µM), inactives show top-dose activity change, negative = inhibition, most hits filed as inhibitors; hit rate 0.041% among 370,000; AID 485294;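 also: potency is read from the fitted curve at half-maximal effect; 0% = no-compound wells and -100% = no-enzyme wells; nearly all actives have a fitted effect of over 25% in size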
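20 mM phosphate pH 7.0 + 0.01% (detergent screen) or 0.0001% Triton X-100; 5.3 nM AmpC reagent; cpd preinc 15 min RT; nitrocefin (800 uM stock) to start; A480 q20 s × 4 min; Activity was normalised to no-enzyme and no-compound control wells.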
HCMV antiviral: human cytomegalovirus inhibition. HFF cells, HCMV-luciferase reporter, 72 h; stronger effect = lower value. activity change, negative = inhibition, % at 57.5 µM. hit rate 4.5% among 410,000; in the data active = activity change below about -60%; inconclusive = no clear call, values can overlap the other calls; inactive = above about -39%
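Steps: HFFs plated, 16 h 37C; compounds added; HCMV-luciferase added to MOI 1 PFU/cell; 72 h 37C; OneGlo reagent, 5 min room temperature; luminescence read, normalized to controls.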
FMDV antiviral: blocks foot and mouth disease virus. FMDV antiviral cell-based qHTS. Potency, µM (titrated, usually from 57.9 µM), for inactives: at the highest dose activity change, negative = inhibition, hits mostly inhibitors. hit rate 1.2% among 410,000. AID 1159524; calls by dose curve; tested in HEK293T cells; also: read-out not given here; potency is read from the fitted curve at half-maximal effect; nearly all actives have a fitted effect of over 45% in size
* marks the source's active call; other numbers are inactive results; ? = inconclusive; . = no result shown. Hits are enriched below; roughly 7.3% of the tested compounds scored in any of these assays. Unless noted, calls follow the shape of the dose curve; as a rule, active = well fitted curve in the direction sought with a large enough effect; inconclusive = small, poorly fitted or top-dose-only effect, or another doubt; inactive = no such curve, though single readings can be large; an effect the other way counts as inactive or inconclusive. Unless noted, % is scaled to controls: 0 for no effect and ±100 for the full control effect.

SMILES	HCV inh	AmpC no deterg	AmpC detergent	HCMV antiviral	FMDV antiviral
CC(=O)C1=C(O)C(=O)N(Cc2ccccc2)C1c1ccc(F)cc1 (stereo unspecified)	13.4%	-13.1%	-20.0%	-76.6*	-11.3%
O=[N+]([O-])c1ccc(Oc2cccc(Br)c2)c2ccncc12	?	-32.8%	-0.1%	62.5	-32.6%
O=[N+]([O-])c1ccccc1Nc1nc(-c2cccnc2)cs1	?	-11.3%	-10.9%	57.2	0.0%
COc1cc(NC(=O)C2CCC(CNc3c(N4CCC(C)CC4)c(=O)c3=O)CC2)cc(OC)c1 (stereo unspecified)	-10.6%	-28.4%	?	39.7	-3.8%
COC(=O)C1=Nc2ccccc2/C1=C\c1c(O)n(-c2ccc(Br)cc2)c(=O)[nH]c1=O	?	?	?	27.6	20µM*
O=C(Nc1ncc(Cc2cccc([N+](=O)[O-])c2)s1)c1ccco1	?	-23.3%	2.7%	-71.9*	7.3%
CN1C(=O)C(O)(CC(=O)/C=C/c2ccco2)c2cc(Br)ccc21 (stereo unspecified)	11.2µM*	-19.2%	-6.0%	44.2	-4.4%
CC(=O)N1N=C(c2ccncc2)CC1c1ccccc1O (stereo unspecified)	2.1%	-12.1%	5.2%	-38.9	-8.7%
Cc1cnc(-n2ncc(C(=O)N(C)C3CCOC3)c2C)nc1-c1ccc(F)cc1 (stereo unspecified)	.	.	.	.	25.7%
Cc1cc2oc(=O)cc(CN(C)Cc3ccccc3)c2cc1C(C)C	8.91µM*	-5.2%	3.5%	-32.4	-23.6%
Cc1ccc(S(=O)(=O)c2nnn(CC(=O)Nc3ccccc3C)c2N)cc1	.	.	-4.5%	0.4	-2.5%
CCOc1cc(C2CC(=O)Nc3nc(SCc4ccccc4)[nH]c(=O)c32)ccc1O (stereo unspecified)	.	.	6.2%	18.6	-8.3%
O=S(=O)(c1ccc(SCc2cccc(Cl)c2)nc1)N1CCCC1	-23.3%	-14.3%	2.4%	-30.9	-15.4%
C=CCn1c(C)cc(C(=O)COC(=O)/C=C/c2ccc(OC)cc2)c1C	?	-24.3%	2.0%	14.8	0.5%
CCOC(=O)C1C(C(=O)OCC)C2C(=O)C3C(C(=O)OCC)C(C(=O)OCC)C3C(=O)C12 (stereo unspecified)	.	.	.	-29.9	.
COc1ccc2[nH]c3c(c2c1)CCN1C(=O)C(CC(=O)NCCc2ccccn2)C[C@H](C(=O)N2CCCCC2)[C@@]31CCc1ccccc1 (stereo partly specified)	7.94µM*	241.7%	.	-7.0	6.8%
Cc1cc(N2CCN(c3nc(-c4ccc([N+](=O)[O-])cc4)cs3)CC2)c2ccccc2n1	6.31µM*	-18.7%	5.3%	-23.2	?
Cc1cc(C)c(C(=O)N2CCCC(N3CCN(c4cccc(C(F)(F)F)c4)CC3)C2)o1 (stereo unspecified)	11.2µM*	169.0%	-2.0%	-16.7	?
O=C(CS(=O)(=O)c1ccc(F)cc1)NCCS(=O)(=O)c1ccccc1	?	-2.9%	3.4%	5.9	-7.5%
COc1ccc(Cl)cc1NC(=O)C/C(C)=N/NC(=O)C(=O)NCc1ccccc1	-14.3%	-1.5%	-3.8%	22.6	-9.0%
Cc1cc(C(=O)Nc2ccccc2-c2nc(CNC(=O)C3COc4ccccc4O3)c(C)o2)c(C)o1 (stereo unspecified)	.	.	.	.	9.0%
CCCCn1nnnc1C(CCc1ccccc1)N1CCC(n2c(=O)[nH]c3ccccc32)CC1 (stereo unspecified)	.	.	.	-101.3*	20µM*
COc1cccc(-c2nn(C)c3sc(C(=O)NCc4ccccn4)cc23)c1	10µM*	103.7%	-2.0%	105.8	-9.8%
O=C(COc1coc(CN2CCN(Cc3ccccc3)CC2)cc1=O)Nc1ccccc1	?	-16.4%	0.1%	-22.2	?
CCn1cc(CN2CCCC(C(=O)c3ccc(-c4ccccc4)cc3)C2)cn1 (stereo unspecified)	?	-1.5%	-3.7%	-61.0*	-9.5%
SMILES	HCV inh	AmpC no deterg	AmpC detergent	HCMV antiviral	FMDV antiviral
Fc1ccc(CSc2ncnc3nc[nH]c23)cc1	-11.9%	1.58µM*	?	23.9	-19.6%
Cc1ccc(-c2csc3nc(-c4ccncc4)[nH]c(=O)c23)cc1	5.62µM*	-16.2%	?	20.2	-26.3%
COc1ccccc1NC(=O)c1[nH]c(C)c(C(C)=O)c1C	-19.2%	-28.1%	-8.6%	73.4	-19.7%
CN(C)c1ncc(C2=C(Cl)C(=O)C(N3CCCC3)=C(Cl)C2=O)s1	7.94µM*	.	.	-63.7*	?
COc1ccc(CNC(=O)c2ccc(Cn3c(=O)c4cccn4c4cccnc43)cc2)cc1OC	.	.	2.3%	12.9	-0.7%
CCOc1cc(/C=C/C(=O)c2ccc(OC)c(CN3CCOCC3)c2)cc(Br)c1O	?	54.2%	-13.1%	-98.0*	-2.6%
O=C(Nc1ccc(-n2cccc2)cc1)C1=COC2=NC(=O)N(Cc3ccccc3)CCN12	.	.	.	-87.1*	.
